Screens deposited in PubChem by National Center for Advancing Translational Sciences (NCATS).
HPGD block – qHTS Assay for Inhibitors of HPGD (15-Hydroxyprostaglandin Dehydrogenase) | 15-hydroxyprostaglandin dehydrogenase [NAD(+)] (Homo sapiens), P15428 | purified HPGD, NADH fluorescence kinetic, PGE2 substrate | Potency, µM, most hits filed as inhibitors | actives 4.3% (n = 150,000)
Target sequence (P15428 whole entry, looked up): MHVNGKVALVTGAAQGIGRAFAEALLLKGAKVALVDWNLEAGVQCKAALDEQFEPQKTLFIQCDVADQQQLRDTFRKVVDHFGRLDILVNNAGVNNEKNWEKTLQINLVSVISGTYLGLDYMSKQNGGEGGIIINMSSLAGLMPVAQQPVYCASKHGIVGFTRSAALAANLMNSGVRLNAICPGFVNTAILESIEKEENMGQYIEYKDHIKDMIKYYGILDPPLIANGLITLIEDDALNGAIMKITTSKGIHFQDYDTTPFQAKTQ
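NADH formation kinetics: reaction with 30 uM PGE2 and 1 mM NAD+ (final), 20 nM enzyme, Tris-HCl pH 8 with Tween 20, after 15 min compound preincubation at room temperature. Fluorescence change, last versus first of five reads.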
ALDH1A1 inh – qHTS Assay for Inhibitors of Aldehyde Dehydrogenase 1 (ALDH1A1). Potency, µM (top dose mostly 75.3 µM), most hits filed as inhibitors. actives 7.3% (n = 220,000). Purified ALDH1A1, NADH fluorescence, propionaldehyde substrate. Aldehyde dehydrogenase 1A1 (Homo sapiens), P00352
PNC assembly inh – High Content Assay for Compounds that inhibit the Assembly of the Perinucleolar Compartment; activity change (PNC), negative = inhibition, % at 10 µM; actives 3.1% (n = 140,000); PC3M PTB-GFP, PNC prevalence imaging, 16 h; hits give low values;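 active = readout at or below -70, meaning at least 70% loss of cells showing the perinucleolar compartment, a nuclear body marking cancer cells; inconclusive = readout between -30 and a set limit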
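PC3M cells stably expressing PTB-GFP, 750–1000 cells/well, treated 16 h at 37 °C with compound (23 nl of library stock), in duplicate. After paraformaldehyde fixation and Hoechst stain, imaged at 20x; PNC prevalence scored by image analysis.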
IMPase Li inh – qHTS Assay for Identifying the Cell-Membrane Permeable IMPase Inhibitors: Potentiation with Lithium | CHO-M1 cells, IP1 TR-FRET (IP-One), carbachol + lithium | Potency, µM (top dose mostly 59.4 µM), actives largely listed as inhibitors | actives 0.35% (n = 210,000); active = well fitted curve in the direction sought with a large enough effect; inconclusive = small, poorly fitted or top-dose-only effect, or another doubt; inactive = no such curve, though single readings can be large; an effect the other way counts as inactive or inconclusive;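 note: IP1 builds up when IMPase is blocked and the TR-FRET signal falls; nearly all actives have a fitted effect of over 50% in size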
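CHO-M1, 2000 cells/well, 16–30 h culture; cpd + low Li+, 30 min 37C; lysis with d2-IP1/Eu-anti-IP1 Ab, 10 min RT; TR-FRET 665/620 ratio and 620 channel; AC50 via Hill.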
IMPase inh – qHTS Assay for Identifying the Cell-Membrane Permeable IMPase Inhibitors | Inositol monophosphatase 1 (Rattus norvegicus), P97697 | CHO-M1 cells, IP1 accumulation, HTRF TR-FRET ratio | inhibition (IP1 accumulation), % at 46.1 µM | 120,000 tested, under 10 active | AID 901, 2007; active = well fitted curve in the direction sought with a large enough effect in the signal ratio, not every such curve was filed as active; inconclusive = small, poorly fitted or top-dose-only effect, or a change in a side signal; inactive = no such curve, though single readings can be large or run the other way; the % refers to the signal ratio;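 note: cells stimulated with carbachol in lithium chloride buffer; higher means more IMPase inhibition seen as more IP1 and lower FRET ratio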
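Measured: the HTRF emission ratio (665/620 nm) plus the 620 nm donor channel, each fitted to the Hill equation to give AC50. Cells were CHO-M1 given compounds up to 46 uM and a 30 min carbachol stimulation at 37C.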
NPSR antag – qHTS Assay for Antagonists of the Neuropeptide S Receptor: cAMP Signal Transduction. Q6W5P4. CHO-NPSR cells, cAMP TR-FRET, antagonist mode. Potency, µM (series often up to 38.3 µM), hits mostly inhibitors. actives 1% (n = 220,000); active = well fitted curve in the direction sought with a large enough effect; inconclusive = small, poorly fitted or top-dose-only effect, or another doubt; inactive = no such curve, though single readings can be large; an effect the other way counts as inactive or inconclusive; note: nearly all actives have a fitted effect of over 50% in size
Target sequence (Q6W5P4 whole entry, looked up): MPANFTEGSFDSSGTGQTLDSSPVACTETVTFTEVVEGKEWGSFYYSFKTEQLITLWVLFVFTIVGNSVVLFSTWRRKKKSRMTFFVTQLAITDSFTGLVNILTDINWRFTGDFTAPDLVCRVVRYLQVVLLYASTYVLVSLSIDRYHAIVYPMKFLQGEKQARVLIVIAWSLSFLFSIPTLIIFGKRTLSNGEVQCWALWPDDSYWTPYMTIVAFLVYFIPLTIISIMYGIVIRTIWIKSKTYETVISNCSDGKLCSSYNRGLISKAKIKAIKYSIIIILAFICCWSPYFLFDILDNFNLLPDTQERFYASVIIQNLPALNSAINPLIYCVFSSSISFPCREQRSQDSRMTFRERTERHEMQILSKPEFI
Of the large screens only hits and unclear results are named; the others gave an inactive call. An excerpt weighted towards active compounds, which were near 11% of everything screened. Unless noted, calls come from the whole dose curve; as a rule, active = well fitted inhibition curve with a large enough effect (not every such curve was filed as active); inconclusive = small, poorly fitted or top-dose-only effect, or another doubt; inactive = no such curve, though single readings can be large or run the other way.

CC(=O)NS(=O)(=O)c1ccc(NC(=O)/C=C/c2ccc(C)o2)cc1	ALDH1A1 inh 12.6µM (no result: HPGD block, PNC assembly inh, IMPase inh)
O=C(Cc1cc(=O)[nH][nH]1)N/N=C/c1c(F)cccc1Cl	none (no result: HPGD block, PNC assembly inh, IMPase inh)
Cc1ccc(C(=O)CSc2nc3cccnc3n2C)cc1	ALDH1A1 inh inconclusive, PNC assembly inh inconclusive
COc1ccc(C(=O)N(Cc2ccco2)C(C(=O)NC2CCCC2)c2ccc(O)cc2)cc1OC (configuration not stated)	ALDH1A1 inh 22µM
COc1ccc2[nH]c(=O)c(CN(C(=O)c3ccccn3)c3ccccc3)cc2c1	HPGD block inconclusive, ALDH1A1 inh inconclusive, PNC assembly inh -92
Cc1ccc(NC(=O)CN2CCC(NC(=O)C3CCCCC3)CC2)c(Br)c1	none
O=C(COc1ccc2ccccc2c1)Nc1cccc(C(=O)Nc2ccccc2C(=O)O)c1	HPGD block inconclusive, ALDH1A1 inh 14.1µM (no result: IMPase inh)
Cc1ccc(S(=O)(=O)NCCCCCC(=O)Nc2nccs2)cc1	ALDH1A1 inh 16µM, NPSR antag inconclusive
Cc1cc(-c2ccccc2)nnc1NCCN1CCOCC1	IMPase inh inconclusive
Cc1ccc(C)c(N(C(=O)c2nsc(Cl)c2Cl)C(C(=O)NC2CCCC2)c2ccc(O)cc2)c1 (configuration not stated)	ALDH1A1 inh inconclusive (no result: IMPase inh)
Cc1ccc(SCc2[nH]nc3c2C(c2ccco2)C(C#N)=C(N)O3)cc1 (configuration not stated)	HPGD block inconclusive
CCOC(=O)C1=NN(C(=O)c2ccco2)C2(CC2)C1	PNC assembly inh inconclusive (no result: IMPase inh)
Cc1ccc(C(C(=O)NC2CCCC2)N(Cc2ccc(F)cc2)C(=O)c2csnn2)o1 (configuration not stated)	ALDH1A1 inh 14.1µM, PNC assembly inh inconclusive, NPSR antag inconclusive
O=C(NC(Nc1nc2ccc([N+](=O)[O-])cc2s1)(C(F)(F)F)C(F)(F)F)c1cccnc1	ALDH1A1 inh inconclusive
Cc1cc(-c2csc(N)n2)c(C)n1-c1ccc(Cl)c(Cl)c1	PNC assembly inh inconclusive
Cc1ccc(C(=O)NC2(C(F)(F)F)NC(=O)N(c3ccc(Cl)cc3)C2=O)cc1 (configuration not stated)	none (no result: IMPase inh)
O=C(c1cccc(F)c1)n1nnc2ccccc21	none
CC(C)(C)c1ccc(N2C(=N)SCC2=O)cc1	none (no result: HPGD block, ALDH1A1 inh, PNC assembly inh, IMPase Li inh, IMPase inh)
COc1ccc(C2=CC(c3sccc3C)n3nnnc3N2)cc1 (configuration not stated)	ALDH1A1 inh 2µM
O=c1c2ccccc2sn1-c1cc(S(=O)(=O)N2CCOCC2)ccc1N1CCOCC1	HPGD block 0.79µM, ALDH1A1 inh 0.056µM, PNC assembly inh inconclusive, NPSR antag inconclusive
O=C(CSc1nc(Nc2ccccc2)nc(N2CCOCC2)n1)N1CCc2ccccc21	PNC assembly inh -117, IMPase inh inconclusive
Cc1ccccc1NC1=C/C(=N\S(=O)(=O)c2cccs2)c2ccccc2C1=O	ALDH1A1 inh inconclusive, NPSR antag 3.16µM
O=S(=O)(Nc1ccc2c(c1)OCCO2)c1cccc2nsnc12	ALDH1A1 inh 25µM
CC1(C)CC(=O)C(C=NCCN2CCN(C(=O)NC34CC5CC(CC(C5)C3)C4)CC2)=C(O)C1	ALDH1A1 inh 16µM
CCOC(=O)C1(Cc2ccccc2C)CCCN(S(=O)(=O)c2cccnc2)C1 (configuration not stated)	none (no result: HPGD block, PNC assembly inh, IMPase inh)
Cc1c(Br)c([N+](=O)[O-])nn1CC(=O)NCCc1ccc(Cl)cc1	none (no result: HPGD block, PNC assembly inh, IMPase inh)
Cc1ccc2c(c1)c(N=O)c(O)n2Cc1ccc(Cl)cc1	none (no result: HPGD block, PNC assembly inh, IMPase inh)
Cc1ccccc1NC(=O)/C=C/c1cccs1	none (no result: HPGD block, PNC assembly inh, IMPase inh)
O=C(N/C(=C/c1cn(-c2ccccc2)nc1-c1ccccc1)C(=O)N1CCOCC1)c1ccc(Cl)cc1Cl	ALDH1A1 inh 16µM (no result: IMPase inh)
CCOC(=O)c1c(-c2cccc([N+](=O)[O-])c2)csc1NC(=O)C1CC1	none
CN1CCN(C(=O)/C(=C/c2ccc(F)cc2)c2ccsc2)CC1	none (no result: HPGD block, PNC assembly inh, IMPase inh)
O=C(c1ccccc1Oc1ccccc1)N1CCN(c2ccccc2)CC1	ALDH1A1 inh 22µM
COc1ccc(NC(=O)CSC2CC(=O)N(c3ccc4c(c3)OCCO4)C2=O)cc1 (configuration not stated)	ALDH1A1 inh 14.1µM
O=C(COC(=O)c1c2c(nc3ccccc13)CCN(Cc1ccccc1)C2)Nc1c(F)cccc1F	ALDH1A1 inh inconclusive (no result: IMPase inh)
COc1ccc(N(C(=O)c2ccccc2C)S(=O)(=O)c2ccc(C)cc2)cc1	none (no result: HPGD block, ALDH1A1 inh, PNC assembly inh, IMPase Li inh, NPSR antag)
O=C(COC(=O)CC1CC2CCC1C2)NC(=O)NCc1ccco1 (configuration not stated)	ALDH1A1 inh 14µM
O=C(N/N=C/c1cc(Cl)ccc1O)c1ccncc1	none (no result: HPGD block, ALDH1A1 inh, PNC assembly inh, IMPase Li inh, IMPase inh)
Cc1ccc(Cl)cc1NC(=O)COC(=O)c1ccc(COc2ccc3c(C)cc(=O)oc3c2)cc1	HPGD block inconclusive, ALDH1A1 inh inconclusive, PNC assembly inh -113 (no result: IMPase inh)
CCNc1nc(CN2CCOCC2)nc2sc3c(c12)CCC3	ALDH1A1 inh inconclusive
Cc1noc(C)c1C(=O)N1CCC[C@@]2(CCN(Cc3ccccc3)C2)C1	none (no result: PNC assembly inh, IMPase inh, NPSR antag)
CCOC(=O)C1(CCCc2ccccc2)CCN(C(=O)CCc2cnccn2)CC1	ALDH1A1 inh 4µM (no result: HPGD block, PNC assembly inh, IMPase inh)
CCC(=O)N(C1=C(NC)C(=O)c2ccccc2C1=O)C(C)C	none (no result: HPGD block, PNC assembly inh, IMPase inh)
O=c1oc2cc(O)c(Cl)cc2c2ccccc12	IMPase Li inh 7.1µM, NPSR antag 7.9µM (no result: IMPase inh)
CCc1nnc(NC(=O)CSc2ncnc3c2cnn3-c2ccc(OC)cc2)s1	HPGD block inconclusive, ALDH1A1 inh inconclusive, IMPase Li inh 10µM
Cn1c(=O)c2cc3c(nc2n(C)c1=O)CC(c1ccccc1)CC3=O (configuration not stated)	ALDH1A1 inh 14µM (no result: HPGD block, PNC assembly inh, IMPase Li inh, IMPase inh)
CC(=O)N1CCc2cc(C(=O)CN3CCN(c4cccc(Cl)c4)CC3)ccc21	ALDH1A1 inh 6.31µM
O=C(O)c1ccc(O)c(N2C(=O)Nc3ccccc3N2O)c1	none (no result: IMPase inh)
CC(C)N(c1ccccc1)c1ccc(NC(=O)C2CCCO2)cc1 (configuration not stated)	ALDH1A1 inh inconclusive
